Reference: the supplement of paper PMC12494721
Structures can show the parent of a compound that is named as a salt. Unmarked numbers belong to inactive results.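 The calls were made as follows: for the amine columns active = adjusted P below 0.05 in both replicates with a change the same way and a mean fold change under 0.8 or over 1.25; inactive = the rest.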

Test system: Escherichia coli IAI1
Assay: fold change of Putrescine concentration vs plate DMSO controls (fold change (ratio)); higher = more amine produced, active = hit call of the paper (significant change in both replicates, either direction)
Conditions: incubation time: 27 h, anaerobic, 37 °C
Summary of the method: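 Extracts of whole anaerobic mGAM cultures were analysed for amines by LC–triple-quadrupole MS with dynamic MRM and external calibration curves, with drift corrected within batch. Four gut strains were grown at 37 °C for 27 h in 80 µL wells with compounds at 20 µM final, sweeteners at 50 µM final. Each value expresses fold change over plate DMSO controls. The average of 2 biological replicates is shown.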

Point of comparison: `CCCSc1nc(N[C@@H]2C[C@H]2c2ccc(F)c(F)c2)c2nnn([C@@H]3C[C@H](OCCO)[C@@H](O)[C@H]3O)c2n1` [Ticagrelor] (20 µM), “fold change of Putrescine concentration” value 1.04. Against it:
- CC(N)(Cc1ccc(O)c(O)c1)C(=O)O (centres undefined) [(L) Methyldopa] (20 µM) — lower, 0.882
- CN[C@@H]1[C@H](O[C@H]2[C@H](O[C@H]3[C@H](O)[C@@H](O)[C@H](N=C(N)N)[C@@H](O)[C@@H]3N=C(N)N)O[C@@H](C)[C@]2(O)C=O)O[C@@H](CO)[C@H](O)[C@H]1O [Streptomycin sulfate] (20 µM) — lower, 0.983
- CCOC(=O)c1ccc(OC(=O)CCCCCNC(=N)N)cc1 [Gabexate mesilate] (20 µM) — lower, 1.01
- NS(=O)(=O)c1cc(C(=O)O)c(NCc2ccco2)cc1Cl [Furosemide] (20 µM) — the same, 1.04
- CC(C)(Oc1ccc(Cl)cc1)C(=O)O [Clofibric acid] (20 µM) — lower, 0.957
- Cc1ccc(C(C)NC(=O)[C@@H](NC(=O)OC(C)C)C(C)C)cc1 (some centres undefined) (20 µM) — lower, 0.974
- COC(c1ccccc1)(c1ccccc1)[C@H](Oc1nc(C)cc(C)n1)C(=O)O [Ambrisentan] (20 µM) — higher, 1.21
- CN1CCN(CCCN2c3ccccc3Sc3ccc(C(F)(F)F)cc32)CC1 [Trifluoperazine dihydrochloride] (20 µM) — the same, 1.04
- C[N+](C)(CCOc1ccccc1)Cc1ccccc1.O=C([O-])c1cc2ccccc2cc1O [Bephenium hydroxynaphthoate] (20 µM) — lower, 0.854
- c1ccc2cc3c(ccc4ccccc43)cc2c1 [Benz[a]anthracene] (20 µM) — lower, 1.02
- C[C@H]1C[C@H]2[C@@H]3CCC4=CC(=O)C=C[C@]4(C)[C@@]3(F)[C@@H](O)C[C@]2(C)[C@@]1(O)C(=O)CO [Betamethasone] (20 µM) — higher, 1.07
- NC[C@H]1O[C@H](O[C@H]2[C@H](O[C@@H]3O[C@H](CO)[C@@H](O)[C@H]3O)[C@@H](O)[C@H](N)C[C@@H]2N)[C@H](N)[C@@H](O)[C@@H]1O [Ribostamycin sulfate salt] (20 µM) — higher, 1.14
- CCOC(=O)C1=C[C@]2(CC)CCCN3CCc4c(n1c1ccccc41)[C@@H]32 [Vinpocetine] (20 µM) — lower, 0.995
- CCOC1O[C@H]([C@@H](COCc2ccccc2)OCc2ccccc2)[C@H](OCc2ccccc2)[C@H]1O (some centres undefined) [Tribenoside] (20 µM) — lower, 1
- NCCCC[C@H](N[C@@H](CCc1ccccc1)C(=O)O)C(=O)N1CCC[C@H]1C(=O)O [Lisinopril] (20 µM) — lower, 0.998
- CC(C)(C)NC[C@H](O)c1ccc(O)c(CO)c1 [Levalbuterol hydrochloride] (20 µM) — higher, 1.24
- O=C(CCCl)NCc1ccccc1 [Beclamide] (20 µM) — lower, 1.01
- Cc1onc(-c2ccccc2Cl)c1C(=O)N[C@@H]1C(=O)N2[C@@H]1SC(C)(C)[C@@H]2C(=O)O [Cloxacillin sodium salt] (20 µM) — lower, 0.997
- CCN1CCCC1CNC(=O)c1cc(S(N)(=O)=O)ccc1OC (centres undefined) [Sulpiride] (20 µM) — lower, 0.997
- CCOc1ccc(NC(N)=O)cc1 [(4-Ethoxyphenyl)urea] (50 µM) — lower, 0.971
- O=C1OC(CN2CCOCC2)CN1/N=C/c1ccc([N+](=O)[O-])o1 (centres undefined) [Furaltadone hydrochloride] (20 µM) — lower, 0.777
- Cc1cc(N)c2ccccc2[n+]1CCCCCCCCCC[n+]1c(C)cc(N)c2ccccc21 [Dequalinium dichloride] (20 µM) — lower, 0.933
- Cc1ccc(C(=O)c2ccc(CC(=O)O)n2C)cc1 [Tolmetin sodium salt dihydrate] (20 µM) — lower, 0.949
- CNc1ncnc2c1ncn2[C@@H]1O[C@H](CO)[C@@H](O)[C@H]1O [N6-methyladenosine] (20 µM) — lower, 1
- Cc1c(N(C)CS(=O)(=O)O)c(=O)n(-c2ccccc2)n1C [Dipyrone sodium salt] (20 µM) — higher, 1.05
- CN(c1nccc(=O)[nH]1)C1CCN(c2nc3ccccc3n2Cc2ccc(F)cc2)CC1 [Mizolastine] (20 µM) — lower, 0.986
- CC(CN(C)C)C(C)(O)Cc1ccc(Cl)cc1 (centres undefined) [Clobutinol hydrochloride] (20 µM) — lower, 0.975
- Oc1c(Cl)cc(Cl)c2cccnc12 [Chloroxine] (20 µM) — lower, 0.945
- CC(=O)OCC(=O)[C@@]1(O)CC[C@H]2[C@@H]3CCC4=CC(=O)CC[C@]4(C)[C@@]3(F)[C@@H](O)C[C@@]21C [Fludrocortisone acetate] (20 µM) — higher, 1.09
- CC1=C(C(=O)O)N2C(=O)[C@@H](NC(=O)[C@H](N)c3ccc(O)cc3)[C@H]2SC1 [Cefadroxil] (20 µM) — lower, 1.03
- OC[C@H]1O[C@@](CO)(O[C@H]2O[C@H](CO)[C@@H](O)[C@H](O)[C@H]2O)[C@@H](O)[C@@H]1O [Sucrose] (50 µM) — lower, 1
- CCN(CC)CCOC(=O)C(c1ccccc1)C1CCCCC1 (centres undefined) [Drofenine hydrochloride] (20 µM) — higher, 1.06
- CN(C)CCCN1c2ccccc2Sc2ccccc21 [Promazine hydrochloride] (20 µM) — lower, 0.916
- CCc1cccc(CC)c1NC(=O)CN(CC(=O)O)CC(=O)O [Etifenin] (20 µM) — lower, 0.998
- CC(Cc1cccc(C(F)(F)F)c1)NCCOC(=O)c1ccccc1 (centres undefined) [Benfluorex] (20 µM) — higher, 1.06
- Cn1c(=O)c2c(ncn2C)n(C)c1=O [Caffeine] (20 µM) — lower, 0.987
- O=c1[nH]c(=O)n([C@H]2C[C@H](O)[C@@H](CO)O2)cc1C(F)(F)F [Trifluridine] (20 µM) — lower, 0.948
- CCOC(=O)NNc1nncc2ccccc12 [Todralazine hydrochloride] (20 µM) — lower, 1.02
